FECH block – inhibitors of human ferrochelatase, primary screen, biochemical, purified FECH, Ni-mesoporphyrin absorbance; Ferrochelatase, mitochondrial (Homo sapiens), P22830; Ni-mesoporphyrin absorbance 550 nm; calls only at 10 µM (by protocol); actives 3.3% (n = 20,000);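 active = enzyme reaction rate more than 3 SD below the solvent-only control wells on the same plate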;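 also: lower slope than DMSO wells means FECH inhibition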
Target sequence (P22830 whole entry, looked up): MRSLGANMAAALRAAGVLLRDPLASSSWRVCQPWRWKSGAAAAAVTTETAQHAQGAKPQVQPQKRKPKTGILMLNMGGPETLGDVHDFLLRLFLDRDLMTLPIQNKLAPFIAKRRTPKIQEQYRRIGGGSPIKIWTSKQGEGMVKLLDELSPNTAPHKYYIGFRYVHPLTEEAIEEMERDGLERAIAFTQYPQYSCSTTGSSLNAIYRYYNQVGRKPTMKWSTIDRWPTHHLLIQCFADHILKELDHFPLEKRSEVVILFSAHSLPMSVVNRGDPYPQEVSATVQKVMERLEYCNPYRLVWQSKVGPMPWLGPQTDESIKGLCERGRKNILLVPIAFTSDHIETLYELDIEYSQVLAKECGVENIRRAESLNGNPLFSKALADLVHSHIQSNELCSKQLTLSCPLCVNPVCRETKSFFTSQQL
An asterisk follows results filed as active; i = inactive; + = active, no number. The entries come from a sample that favours hits as a whole.

SMILES	FECH block
COCCN1CC(C(=O)N2CCN(c3cccc(C)n3)CC2)CC1=O (stereo not drawn)	i
CCc1c(C)nc2ncnn2c1Sc1ccc(NC(=O)c2cccc(C)c2)cc1	i
COc1ccc2cc(C3CN(C(=O)c4cn[nH]n4)CCO3)ccc2c1 (stereo not drawn)	i
Clc1ccc(C2CN(Cc3cc(-c4ccccn4)no3)CCO2)cc1Cl (stereo not drawn)	i
CCc1ccccc1NCc1cc(=O)n2[nH]c(NCc3ccccc3Cl)nc2n1	+
COc1ccc(-c2cc(N3CCN(C(=O)Nc4ccc(C)cc4C)CC3)ncn2)cc1	i
CSc1ncc(CN2CCC(CNC(=O)c3ccc[nH]3)C2)cn1 (stereo not drawn)	i
Cc1nnsc1C(=O)NCCc1ccc(S(N)(=O)=O)cc1	i
COc1cc2c(cc1OC)CN(S(=O)(=O)c1cc(N3C(=O)CCS3(=O)=O)ccc1OC)CC2	i
CCCCn1ncc2c1NC(=O)CC2c1cn[nH]c1C1CCCCC1 (stereo not drawn)	i
Cc1cccc(CN2CCCN(CC(=O)N3CCOc4ccc(C)cc43)S2(=O)=O)c1	i
CCOc1ccc(Nc2nc(N(CC)CCO)nc3c2cnn3-c2ccccc2)cc1	i
COC(C)c1cccc(-c2ncccc2Cl)c1 (stereo not drawn)	i
COc1cccc(S(=O)(=O)N2CCN(Cc3nc4cccnc4n3-c3ccccc3)CC2)c1	i
O=C(Cc1ccccc1)Nc1nc2n(n1)C(c1ccc(F)cc1)C=C(c1ccc(Cl)cc1)N2 (stereo not drawn)	i
CCOC(=O)CCc1c(C)nc2nc(CNc3ccc(F)cc3)[nH]n2c1=O	i
COc1ccc(C(=O)N(Cc2nc3nc(C)cc(C)n3n2)c2cccc(C)c2)cc1OC	i
Fc1cccc(F)c1CCC1CCCN(Cc2cscn2)C1 (stereo not drawn)	i
Cc1ccc(S(=O)(=O)N(Cc2nc3nc(C)cc(C)n3n2)c2ccccc2)cc1	i
C=CCN(Cc1ccccc1Cl)C(=O)c1ccc2nccn2c1	i
Cn1ccc2c(-c3cccc(O)c3)ccnc21	i
O=S(=O)(Nc1nc2n(n1)C(c1c(F)cccc1Cl)C=C(c1ccccc1)N2)c1ccccc1 (stereo not drawn)	+
CC(C)CC(=O)Nc1nc2n(n1)C(c1ccccc1Cl)C=C(c1ccccc1)N2 (stereo not drawn)	i
O=C(Nc1nc2n(n1)C(c1ccc(F)cc1)C=C(c1ccc(Cl)cc1)N2)c1ccco1 (stereo not drawn)	i
O=C(O)c1cc(O)cc(-c2ccccc2CN2CCOCC2)c1	+
SMILES	FECH block
O=C(CN1c2ccc(Br)cc2-c2ccccc2S1(=O)=O)NCCN1CCOCC1	i
O=C(O)CCCC(=O)Nc1nc2n(n1)C(c1ccccc1)C=C(c1ccc(Cl)cc1)N2 (stereo not drawn)	i
CCOc1ccc(Nc2nc(NCC3CCCO3)nc3c2cnn3-c2ccccc2)cc1 (stereo not drawn)	+
Cc1ccccc1NC(=O)CCNC(=O)COc1c(C)ccc(C)c1C	i
COc1cccc(S(=O)(=O)N2CCN(Cc3nc4cccnc4n3-c3cccc(F)c3)CC2)c1	+
COc1ccc(NCc2cc(=O)n3[nH]c(NCc4ccccc4)nc3n2)c(OC)c1	i
Cc1cc(C)nc(CCNC(=O)c2cccc(CC3CCNCC3)c2)n1	i
Cn1ccn2ncc(C(=O)NCCc3ccccn3)c12	+
COc1ccc(-c2cc3n(n2)CCC(=O)N3Cc2ccc(C(=O)NC(C)C)cc2)cc1	i
Cn1ccc(NC(=O)CN2CCCC(CCc3ccc(F)cc3)C2)n1 (stereo not drawn)	i
CCc1nc2nc(C)[nH]n2c(=O)c1NC(=O)Nc1ccccc1F	i
COC(=O)c1ccc(NC(=O)CN2CCCN(Cc3ccccc3)S2(=O)=O)cc1	i
O=C(Nc1nc2n(n1)C(c1ccc(Cl)cc1)C=C(c1ccccc1)N2)c1ccc(F)cc1 (stereo not drawn)	i
CC(Cc1cnccn1)NC(=O)c1cc(-c2ccccc2)nn1C (stereo not drawn)	i
O=C(c1cc(Cl)ccc1Cl)N1CCN(S(=O)(=O)c2cc3c4c(c2)CCN4C(=O)CC3)CC1	i
Cc1cc(N2CCCC2)nc(N2CCN(S(=O)(=O)c3cccc(F)c3)CC2)n1	i
CCc1ncc(C(=O)N(C)CCc2nc3ccc(OC)cc3[nH]2)cn1	i
CCc1ccccc1NCc1nc2nc3c(c(=O)n2[nH]1)CCC3	+
COc1ccc(CN(C)C(=O)Nc2nc(C)n(C)n2)c2cccnc12	i
NC(=O)c1cccc(CC2CCN(C(=O)C3CCC(O)CC3)C2)c1 (stereo not drawn)	i
Cc1ccc(NCc2cc(=O)n3[nH]c(-c4ccc(C(C)(C)C)cc4)nc3n2)cc1Cl	i
CSc1nc(Nc2ccc(Oc3ccccc3)cc2)c(C#N)c(-c2ccccc2)n1	i
COc1ccc(S(=O)(=O)NCCn2c(-c3ccc(C)cc3)nc3cccnc32)cc1	i
O=C(CN1c2ccc(Br)cc2-c2ccccc2S1(=O)=O)Nc1ccc(F)cc1F	i
Cc1ccccc1CN1CCN(Cc2ccccc2C)S1(=O)=O	+
Cc1cc(C)n2nc(N(Cc3c(F)cccc3Cl)S(=O)(=O)c3ccc(Cl)cc3)nc2n1	i

Screening data from PubChem BioAssay.
